The subject of experiment [1] is MCC-13. Nature of the experiment: qHTS assay to identify novel small-molecules to repurpose for Merkel cell carcinoma treatment (AID 1296009). Further: nearly all actives have a fitted effect of over 60% in size. Further: potency means the concentration at half of the fitted maximal effect. The settings on record: MCC and control cell lines, CellTiter-Glo viability, 72 h; series mostly up to 46 µM. Put shortly:
(§1)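 After compound transfer in DMSO, plates were kept 72 hr at 37 degree celsius. Luminescent ATP signal from CellTiter-Glo served as viability measure, normalized against DMSO and no-cell controls.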
In general terms: qHTS replaces the single test concentration by a dilution series.

For experiment [2], the system named is MCC-26. The experiment is described as above. The note with it: MCC and control cell lines, CellTiter-Glo viability, 72 h; series mostly up to 46 µM. Put shortly:
as §1
On the technique in general: Cellular ATP, detected with luciferase, serves as a proxy for viable cell number.

In experiment [3] the test system is MKL-1. The description is as above. The note with it: MCC and control cell lines, CellTiter-Glo viability, 72 h; series mostly up to 46 µM. Put shortly: as §1
Experiment [4] concerns UISO. Described as above. The note with it: MCC and control cell lines, CellTiter-Glo viability, 72 h; series mostly up to 46 µM. Put shortly: as §1
Experiment [5] relates to WaGa. The description is as above. The note with it: MCC and control cell lines, CellTiter-Glo viability, 72 h; series mostly up to 46 µM. Put shortly: as §1
Experiment [6] relates to C33A. Nature of the experiment: Primary qHTS to identify gynecologic anti-cancer compounds using libraries of approved drugs and bioactive compounds (AID 1345084). Further: nearly all actives have a fitted effect of over 55% in size. The settings on record: Gynecologic cancer cell panel viability, ATPlite luminescence, 48 h; series mostly up to 57.5 µM. Put shortly: (§2)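 Cells, 1,000 per well, plated 16 h, then exposed 48 h at 37 C to compounds. Viability by ATPlite luminescence after 15 min at room temperature.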

For experiment [7], the system named is CAOV3. Described as above. The note with it: Gynecologic cancer cell panel viability, ATPlite luminescence, 48 h; series mostly up to 57.5 µM. Put shortly:
as §2

In experiment [8] the test system is Es-2. The experiment is described as above. The note with it: Gynecologic cancer cell panel viability, ATPlite luminescence, 48 h; series mostly up to 57.5 µM. Put shortly:
as §2

Experiment [9] concerns HeLa. The description is as above. The note with it: Gynecologic cancer cell panel viability, ATPlite luminescence, 48 h; series mostly up to 57.5 µM. Put shortly: as §2
Experiment [10] concerns Hek293T. The description is as above. The note with it: Gynecologic cancer cell panel viability, ATPlite luminescence, 48 h, control line for the selectivity index; series mostly up to 57.5 µM. Put shortly: as §2
Experiment [11] relates to JEG-3. Described as above. The note with it: Gynecologic cancer cell panel viability, ATPlite luminescence, 48 h; series mostly up to 57.5 µM. Put shortly:
as §2

In experiment [12] the test system is PA-1. The experiment is described as above. The note with it: Gynecologic cancer cell panel viability, ATPlite luminescence, 48 h; series mostly up to 57.5 µM. Put shortly: as §2
Experiment [13] relates to SKOV3. The experiment is described as above. The note with it: Gynecologic cancer cell panel viability, ATPlite luminescence, 48 h; series mostly up to 57.5 µM. Put shortly:
as §2

Experiment [14] concerns Tov-21-G. The experiment is described as above. The note with it: Gynecologic cancer cell panel viability, ATPlite luminescence, 48 h; series mostly up to 57.5 µM. Put shortly:
as §2

Experiment [15] relates to Tov112D. The experiment is described as above. The note with it: Gynecologic cancer cell panel viability, ATPlite luminescence, 48 h; series mostly up to 57.5 µM. Put shortly: as §2
The nature of experiment [16]: Drug repurposing screens with cells derived from glioblastoma tumor samples (AID 1345199). Further: nearly all actives have a fitted effect of over 40% in size. Further: potency means the concentration at half of the fitted maximal effect. The settings on record: GBM patient neurospheres viability, ATP luminescence, 48 h. Put shortly:
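Four patient lines of CD133+ GBM neurospheres were screened at several concentrations; hits were retested in those lines plus three slower-growing GBM lines, using 48-hour treatment and ATP-based viability.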

Experiment [17] deals with MKL-2. Nature of the experiment: qHTS assay to identify novel small-molecules to repurpose for Merkel cell carcinoma treatment (AID 1296009). Further: nearly all actives have a fitted effect of over 60% in size. Further: potency means the concentration at half of the fitted maximal effect. The note with it: MCC and control cell lines, CellTiter-Glo viability, 72 h; series mostly up to 46 µM. Put shortly: as §1
Experiment [18] concerns CASKI. Nature of the experiment: Primary qHTS to identify gynecologic anti-cancer compounds using libraries of approved drugs and bioactive compounds (AID 1345084). Further: nearly all actives have a fitted effect of over 55% in size. The note with it: Gynecologic cancer cell panel viability, ATPlite luminescence, 48 h; series mostly up to 57.5 µM. Put shortly: as §2
The test system of experiment [19] is OV90. The experiment is described as above. The settings on record: Gynecologic cancer cell panel viability, ATPlite luminescence, 48 h; series mostly up to 57.5 µM. Put shortly:
as §2

For experiment [20], the system named is NIH3T3. Nature of the experiment: qHTS assay to identify novel small-molecules to repurpose for Merkel cell carcinoma treatment (AID 1296009). Further: nearly all actives have a fitted effect of over 60% in size. Further: potency means the concentration at half of the fitted maximal effect. The settings on record: MCC and control cell lines, CellTiter-Glo viability, 72 h; at 44.8 µM (top of the series) unless noted. Put shortly: as §1
Where [21] appears, read: at 45.9 µM (top of the series), tumour line B.
[22] abbreviates: at 45.9 µM (top of the series), tumour line D.
Where [23] appears, read: at 46.1 µM (top of the series), tumour line C.

Results filed as inconclusive are left out. Values without a mark were called inactive. Calls of active or inactive are those of the source. The call rests on the fitted dose curve; in most records, active means well fitted curve in the direction sought with a large enough effect; inconclusive means small, poorly fitted or top-dose-only effect, or another doubt; inactive means no such curve, though single readings can be large; an effect the other way counts as inactive or inconclusive.

These results are taken from PubChem BioAssay (NCATS).
On the % scale 0 is the no-effect control and ±100 the full control effect.

Consider `CC(CN(C)C)CN1c2ccccc2CCc2ccccc21` (configuration not stated), for which the Potency result in experiment [1], in [2], in [3], in [4], in experiment [5] and in [6] was “inactive” each time. For the same compound, the Potency entry in experiment [7], in experiment [8], in [9], in experiment [10], in experiment [11] and in experiment [12] was “inactive” each time. Also, the Potency entry in experiment [13], in experiment [14] and in experiment [15] was “inactive” in each case. For the same compound, the activity, negative = cell killing in [16] (at 20 µM (top of the series), tumour line C) was -0.604%; in experiment [16] (at 21.2 µM (top of the series), tumour line B), -19%. Also, in [16] (tumour line A), the Potency is 6.31 µM (active).
`C[C@@H]1CN(c2c(F)c(F)c3c(=O)c(C(=O)O)cn(C4CC4)c3c2F)C[C@H](C)N1`: the Potency result in experiment [1], in [2], in experiment [3], in [17], in [4] and in experiment [5] was “inactive” throughout. Also, the Potency entry in [6], in experiment [18], in [8], in experiment [9], in experiment [10] and in experiment [11] was “inactive” throughout. The Potency result in experiment [19], in experiment [12], in experiment [13], in [14] and in experiment [15] was “inactive” each time. In addition, the activity, negative = cell killing in experiment [16] (setting [21]) was -1.06%; in experiment [16] (setting [22]), -13.8%; in experiment [16] (at 46 µM (top of the series), tumour line A) it was -28.8%; in experiment [16] (setting [23]) it was 26.5%.
In the case of `Nc1cc(=O)[nH]c(N)n1`, the Potency result in experiment [1], in [2], in experiment [3], in [17], in experiment [4] and in experiment [5] was “inactive” each time. In addition, the Potency entry in experiment [6], in experiment [8], in experiment [9], in [10], in [11] and in experiment [19] was “inactive” throughout. In addition, the Potency entry in experiment [13], in experiment [14] and in experiment [15] was “inactive” in each case.
`CCOc1nc2cccc(C(=O)O)c2n1Cc1ccc(-c2ccccc2-c2nn[nH]n2)cc1`: the Potency entry in experiment [1], in [3], in [17], in experiment [4], in experiment [5] and in experiment [6] was “inactive” throughout. Besides, the Potency entry in experiment [18], in [8], in experiment [9], in experiment [10], in [11] and in experiment [19] was “inactive” each time. Also, the Potency result in [12], in experiment [13], in experiment [14] and in experiment [15] was “inactive” in each case. Besides, in experiment [20], the compound was called inactive. The activity, negative = cell killing in [16] (setting [21]) was 5.1%.
As for `O=S(=O)(O)c1cc(I)c(O)c2ncccc12`, the Potency result in [1], in [3], in [17], in [4], in experiment [5] and in experiment [6] was “inactive” each time. Moreover, the Potency result in experiment [7], in experiment [18], in experiment [8], in experiment [9], in experiment [10] and in experiment [11] was “inactive” each time. Moreover, the Potency entry in [19], in [12], in [13], in [14] and in experiment [15] was “inactive” throughout. Moreover, the activity, negative = cell killing in experiment [16] (setting [21]) is -21.6%; in experiment [16] (setting [22]), -2.75%.
For `CN(C)CCCN1c2ccccc2CCc2ccccc21`, the Potency result in [1], in experiment [2], in experiment [3], in [6], in [7] and in [18] was “inactive” throughout. For the same compound, in [11], the Potency result was “inactive”. Also, the Potency is 23.7 µM (active) in [5], 4.47 µM (active) in [16] (tumour line A) and 12.6 µM (active) in [16] (tumour line D). The activity, negative = cell killing in experiment [16] (setting [23]) was -2.23%.
